Data reported in PubChem BioAssay (NCI).
This is part of a sample that, as a whole, favours compounds with a hit. Of some 79,000 tested, about 15% had one in any assay. Unmarked numbers belong to inactive results. Activity calls are given as the source filed them. No stated cut-off is given here; in the data, active means growth inhibition above about 70%; inactive means the rest.

Legend:
[1] = NCI Yeast Anticancer Drug Screen. Data for the rad50 strain (AID 155);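 further: 0% = growth of vehicle-only cultures of the same strain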; details: S. cerevisiae rad50 strain growth inhibition, stronger effect = higher value
In short: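 Genetically altered yeast (DNA repair pathway); compound treatment; growth inhibition vs vehicle ctrl.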

[2] = NCI Yeast Anticancer Drug Screen. Data for the mec2-1 strain (AID 157); details: S. cerevisiae mec2-1 strain, stronger effect = higher value
In short: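 Each compound was tested on mec2-1 yeast, a strain altered in DNA damage repair or cell cycle control. Growth inhibition is reported relative to vehicle.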

[3] = NCI Yeast Anticancer Drug Screen. Data for the sgs1 mgt1 strain (AID 161);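 further: 0% = growth of cultures given vehicle only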; details: S. cerevisiae sgs1 mgt1 strain, stronger effect = higher value
In short: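 Genetically altered yeast, compound exposure, growth inhibition relative to vehicle.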

[4] = NCI Yeast Anticancer Drug Screen. Data for the cln2 rad14 strain (AID 165);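 further: 0% = growth equal to vehicle treated cultures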; details: S. cerevisiae cln2 rad14 strain, stronger effect = higher value
In short: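 Test compounds were added to cln2 rad14 yeast cultures; inhibition of growth was then determined by comparison with vehicle treatment.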

[5] = NCI Yeast Anticancer Drug Screen. Data for the bub3 strain (AID 167); details: S. cerevisiae bub3 mutant strain, stronger effect = higher value
In short: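 Yeast carrying a defined mutation is treated with each compound, and growth is compared with that of vehicle-exposed cells to give inhibition.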

[6] = NCI Yeast Anticancer Drug Screen. Data for the mlh1 rad18 strain (AID 175); details: S. cerevisiae mlh1 rad18 strain growth inhibition, stronger effect = higher value
In short: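 Inhibition values reflect reduced growth of mutant yeast versus vehicle-treated controls following compound exposure; the mutations affect DNA damage repair.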

[7] = at 5.0 µM (retest, dose inferred, filed as 0.5)
[8] = at 50.0 µM (retest, dose inferred, filed as 5.0)

| Compound | growth inhibition [1, 7] | growth inhibition [1, 8] | growth inhibition ([1]; at 50.0 µM) | growth inhibition [2, 7] | growth inhibition [2, 8] | growth inhibition ([2]; at 50.0 µM) | growth inhibition [3, 7] | growth inhibition [3, 8] | growth inhibition ([3]; at 50.0 µM) | growth inhibition [4, 7] | growth inhibition [4, 8] | growth inhibition ([4]; at 50.0 µM) | growth inhibition [5, 7] | growth inhibition [5, 8] | growth inhibition ([5]; at 50.0 µM) | growth inhibition [6, 7] | growth inhibition [6, 8] | growth inhibition ([6]; at 50.0 µM) |
| --- | --- | --- | --- | --- | --- | --- | --- | --- | --- | --- | --- | --- | --- | --- | --- | --- | --- | --- |
| Nc1ccc2c(c1)S(=O)(=O)c1cc(O)ccc1O2 | 23% | 18% | 32.9% | 10% | 20% | -26.8% | 13% | 25% | -22.6% | 11% | 24% | -4.55% | 21% | 28% | -15.2% | 8% | 5% | -71% |
| O=C(OC12CCCCC1CCCC2)c1ccc([N+](=O)[O-])cc1 (configuration not stated) | 28% | 98% (active) | 98% (active) | 29% | 99% (active) | 99.5% (active) | 32% | 99% (active) | 99.1% (active) | 11% | 99% (active) | 99.5% (active) | 33% | 99% (active) | 99.4% (active) | 44% | 98% (active) | 99.2% (active) |
| COc1cc(C(c2cc3c(cc2O)OCO3)N2CCOCC2)ccc1O (configuration not stated) | 2% | 25% | 44.8% | -4% | 46% | 57.5% | -2% | 27% | 73% (active) | 1% | 3% | 47.6% | -4% | 25% | 42.9% | -5% | 34% | 50.5% |
| C1=c2ccccc2=C2C(=C(c3ccccc3)C(c3ccccc3)=NN2c2ccccc2)S1 | -25% | -9% | -14.2% | 0% | -17% | -18.6% | -13% | -22% | -18.8% | -22% | -13% | 5.9% | -4% | 2% | -5.35% | -1% | -32% | -2.55% |
| O=C(O)CSCc1cc2c3ccccc3sc2c2ccccc12 | 49% | 99% (active) | 97.9% (active) | 29% | 99% (active) | 97.2% (active) | 30% | 98% (active) | 93.2% (active) | 52% | 99% (active) | 97.7% (active) | 31% | 99% (active) | 96.8% (active) | 35% | 99% (active) | 98.5% (active) |
| CC12CCC(=O)C=C1CCC1C2CCC2(C)C(c3cnc[nH]3)CCC12 (configuration not stated) | 51% | 75% (active) | 77% (active) | 36% | 46% | 30.1% | 39% | 82% (active) | 65.2% | 52% | 43% | 34.9% | 53% | 70% (active) | 69.5% | 41% | 70% (active) | 39.1% |
| O=C(CCCCCCCCCCc1ccccc1)c1c(O)cccc1O | 37% | 96% (active) | 82.7% (active) | 29% | 97% (active) | 89% (active) | 45% | 97% (active) | 87.2% (active) | 24% | 95% (active) | 83.3% (active) | 41% | 97% (active) | 85.4% (active) | 39% | 95% (active) | 79.3% (active) |
| COc1ccc2nc3cc(Cl)ccc3c(NCCC[N+](C)(C)CCCCCCCCCCCCCCCC[N+](C)(C)CCCNc3c4ccc(Cl)cc4nc4ccc(OC)cc34)c2c1 | 85% (active) | 99% (active) | 49.2% | 76% (active) | 99% (active) | 43.6% | 77% (active) | 98% (active) | 40.4% | 76% (active) | 98% (active) | 76.6% (active) | 85% (active) | 99% (active) | 47.2% | 92% (active) | 99% (active) | 97.8% (active) |
| CCCC(C)c1ccc(O)cc1 (configuration not stated) | 6% | 13% | 57.4% | 1% | 16% | 43.9% | 0% | 16% | 51.7% | 4% | -3% | -26.3% | -2% | 17% | 24.6% | 2% | 39% | 91.7% (active) |
